Screen size: about 69,000 compounds; about 8,600 (12%) showed an effect of 50% or more. This excerpt belongs to a sample that is enriched for strong results.

The subject of this assay is Plasmodium berghei. The experiment in a line: Screen against P. berghei liver stage (PbLuc), transformed with Luciferase, at 10uM. Format: functional, HepG2. The note with it: tested at 10 uM.
Regarding `CC(C)n1cnnc1CN(C)C(=O)c1ccc[nH]1`, the INHIBITION is -5.19%.
For the compound `Cn1ccnc(Sc2cccc(C#N)c2)c1=O`, the INHIBITION was found to be 15%.
The figure for `CCNC(=O)[C@@H]1C[C@@H](NC(=O)c2ccc(C)cc2O)CN1CCCSC` is 15.9%; for `Cc1nc(N)sc1C(=O)N[C@H]1CN(CCO)C[C@@H]1C1CC1` it is 12%.
As for `Fc1cccc(-c2nccnc2C2CCCNC2)c1` (stereo not drawn), the INHIBITION came out at 8.72%.
Consider `N#CC(NC(=O)CC(F)(F)F)c1ccsc1` (stereo not drawn), for which the INHIBITION is -3.68%.
For the compound `CCn1cc(CN2CCCN(C(=O)c3ccc(C)o3)CC2)cn1`, the INHIBITION is 31.3%.
The figure for `COc1cccc(-c2nc(C)c(C(=O)N[C@H](CO)CC(C)C)s2)c1` is -23.7%.
Under `Cc1nn(C)c(C)c1C1CCCN1C(=O)CCNS(C)(=O)=O` (stereo not drawn) stands -37.7%; under `c1cnn(CCNCc2ccc(N3CCCCC3)cc2)c1`, -10.8%; under `Cc1cnn(C2CN(CC(=O)NCCc3ccsc3)C2)c1`, 22.3%.
The figure for `Cn1cccc1CN1CCC2(CCCN(C(=O)c3cnccn3)C2)C1` (stereo not drawn) is 2.01%; for `Cc1cnn(CC2CCN(CC(O)Cn3cccn3)CC2)c1` (stereo not drawn) it is 68.5%; for `CSc1ccccc1C(C(=O)O)N1CCN(Cc2ccccn2)CC1` (stereo not drawn) it is 33.5%.
Turning to `CC(O)CN1CCN(C(=O)c2cnc(OC(C)C)c(Cl)c2)CC1` (stereo not drawn), the INHIBITION stood at 40.5%.
As to `Cn1ccnc1CN1CCC(c2nnc(Cn3cccn3)n2C)CC1`, the INHIBITION was 16.3%.
The figure for `COc1ccc2c(c1)NC(=O)C2OC(=O)Cc1ccccc1C` (stereo not drawn) is 58.5%; for `NC(=O)COc1ccc(C2NC(=O)CN2Cc2ccc(Br)cc2)cc1` (stereo not drawn) it is 15.9%; for `O=C(NCCCNc1ccc(C(F)(F)F)cn1)c1ccc(F)cc1Br` it is 82.6%.
Under `COCc1noc(-c2ccc(N(C)Cc3ccc(C)o3)nc2)n1` stands -26.7%; under `COc1cn(CC(N)=O)c(CSc2nccc(C)n2)cc1=O`, 64.3%.
Under `CCc1cc(C(=O)N2CCCC(Cc3ccc(NC)nn3)C2)on1` (stereo not drawn) stands 60.4%.
Regarding `CSCCC1c2nc[nH]c2CCN1Cc1ccccc1C#N` (stereo not drawn), the INHIBITION amounted to 40.9%.
The figure for `CN(Cc1ccco1)C(=O)C1CSCN1C(=O)C1CCC1` (stereo not drawn) is -16%; for `CS(=O)(=O)N1CCOC2(CCN(c3nccs3)CC2)c2ccccc21` it is 5.36%.
Under `CCCc1ccc(C(C)Nc2ncnc3c2CCNC3)cc1` (stereo not drawn) stands 74.7%; under `CC(C)(C)CN1CCCC2(CCN(C(=O)c3ccc(O)nc3)C2)C1` (stereo not drawn), 43.1%; under `CN1CCN(c2ncc3c(c2C(=O)O)CCN(C2CCOC2)C3)CC1` (stereo not drawn), 58.5%.
The figure for `Cc1cncnc1C1CCN(C(=O)C2(C)CCCCN2C)CC1` (stereo not drawn) is 1.45%; for `CCc1ncc2c(n1)CN(c1cc(NC3CC3)nc(N)n1)C2` it is -49.6%.
Take `CCC(=O)N1CCC2(CCN(Cc3cccc(F)c3)CC2)CC1`: the INHIBITION stood at -6.97%.
Under `CSc1nc2ccsc2c(=O)n1CC(=O)N(C)c1ccccc1` stands 36.8%; under `Cn1cc(-c2cnc(N3CCCC3)nc2)cc1C(=O)O`, -50.8%.
Under `Cc1cc(C(N)=O)c2c(Br)cccc2n1` stands 53.2%.
As to `CN(C)c1nccc(-c2cnc(N(C)C)[nH]c2=O)n1`, the INHIBITION is on record as 13%.
The figure for `CC(C)n1ncc2cc(NC(=O)N3CCC(C(N)=O)C3)cnc21` (stereo not drawn) is 7.08%; for `Cc1noc([C@@]23CCO[C@@H]2CCN(C(=O)c2cc(C)[nH]c2C)C3)n1` it is 24.9%.
Under `CN(CC(=O)N1CCCC1c1noc(C2CC2)n1)Cc1ccccc1` (stereo not drawn) stands 23.7%; under `COC(=O)Cn1c(=O)[nH]c2cn(-c3ccc(F)cc3)c(=O)n21`, 31%.
Take `O=C(NC[C@H]1OC[C@@H](NCc2cccs2)[C@@H]1O)N1CCOCC1`: the INHIBITION is given as -0.371%.
On to `COc1cc(C(=O)N(CCC#N)Cc2ccccn2)cc(OC)c1C`, for which the INHIBITION was 7.9%.
On to `COCCOCCSc1nnc(Cc2ccccc2F)o1`, for which the INHIBITION is 6.88%.
Consider `COCCOc1ccc(CNc2cnc3ccccc3n2)cn1`, for which the INHIBITION is on record as -43%.
The figure for `Cc1ccc(Oc2ncccc2CNC(=O)NC2CCCCC2)cn1` is 19.4%; for `CCC(CN1CCCC1)NC(=O)Cc1c(C)[nH]c2c(C)cc(C)cc12` (stereo not drawn) it is 41.2%.
The figure for `O=C(c1cnccn1)N1CCN2C[C@H](OCc3ccccn3)C[C@H]2C1` is -0.182%; for `c1coc(CNc2ncc3c(n2)C2(CCNC2)COC3)c1` (stereo not drawn) it is 29.8%; for `Cc1ccsc1C(=O)N1CCc2ncc(Cn3cccn3)n2CC1` it is 29.4%.
The figure for `CC(C)(C)OC(=O)N1CC(=O)N(Cc2ccco2)CC(O)C1` (stereo not drawn) is 29.8%.
Turning to `CCOc1nnc(CN(CC)CC(=O)Nc2c(F)cccc2F)s1`, the INHIBITION is given as 69.1%.
The figure for `Cc1ccccc1N1CCCN(c2ccncn2)CC1` is 80.7%; for `CC(C)c1noc(CCC(=O)NCC2CC2)n1` it is 38.5%.
The figure for `Cc1nn(C)c(C)c1OCC(=O)NCC(O)c1ccco1` (stereo not drawn) is 40.6%; for `O=C(c1ccc2[nH]cnc2c1)N1CCC(Oc2cccnc2)CC1` it is 47.2%; for `O=C(NCC1(N2CCOCC2)CCSC1)Nc1ccccn1` (stereo not drawn) it is 18.6%.
The figure for `Cn1cc(CN2CCO[C@@H]3CN(C4CCCC4)C[C@@H]3C2)cn1` is 41.2%; for `CN1CCCC(c2nccnc2-c2cccc(Cl)c2)C1` (stereo not drawn) it is 11.575%.
Regarding `O=C(NCc1ccc(-n2cncn2)nc1)c1cc(Cl)ccn1`, the INHIBITION stood at 45%.
Under `OCc1cccc(OCc2ccon2)c1` stands 36.8%; under `CC(C)n1nnc(CC(=O)NCC2(c3cccc(F)c3)CCCC2)n1`, 26.7%.
The figure for `O=C(NCC1CC1)[C@@H]1CC[C@@H]2[C@@H](CCN2Cc2ccco2)O1` is -35%; for `CN(C)c1ncc(I)c(C2CCCN2C)n1` (stereo not drawn) it is -54.1%; for `CC(=O)N1CCO[C@@H]2CN(Cc3ccccc3Cl)C[C@@H]2C1` it is 38.5%.
`CC(C)CN(CC(F)(F)F)S(=O)(=O)c1cc(C(N)=O)n(C)c1`: the INHIBITION is reported as -36.4%.
The figure for `CSC(C)C(=O)N(C)C1CCN(c2ccc(Cl)cc2)CC1` (stereo not drawn) is 35.5%; for `CCN(CC1CCOC1)C(=O)c1ccn(-c2ccc(OC)cc2)n1` (stereo not drawn) it is -2.48%; for `CC(C)Oc1ncc(C(=O)N2CCc3ccc(O)cc3C2)cc1Cl` it is 77.1%.
The figure for `CN(C)c1cc(CNCc2cccc3c2OCCO3)ccn1` is 52.1%.
The figure for `CN(C)C(=O)N1CC2(CCNCC2)c2cc(F)ccc21` is -15.5%; for `CC(C)CN1CCC2(CC(C(=O)NCc3cccnc3)=NO2)C1` (stereo not drawn) it is -11.6%.
For the compound `c1cc(CN2CCCC(c3nnc(-c4cnccn4)o3)C2)ccn1` (stereo not drawn), the INHIBITION is recorded as 26.8%.
As for `CCc1onc(C)c1C(=O)N1CCC(c2cc3ncccc3cn2)CC1`, the INHIBITION is recorded as 17.1%.
The figure for `N#CCCN(Cc1ccccn1)C(=O)Nc1cccc(F)c1` is -27.6%.
`N#Cc1cccc(S(=O)(=O)Nc2c(F)cccc2N2CCCC2)c1`: the INHIBITION was found to be 50.1%.
Under `CC(=O)N1CCCC1C(=O)NCCOc1ccc(C(C)C)cc1` (stereo not drawn) stands 29.4%; under `c1cnc(-c2cnc(N3CCSCC3)nc2C2CC2)cn1`, 64.3%.
The figure for `Cc1cncc(C(=O)N2C[C@@H]3CN(S(C)(=O)=O)CCO[C@@H]3C2)c1` is -7.24%; for `COCC1COCCC12CCN(C(=O)CCc1ccccc1C)CC2` (stereo not drawn) it is -30.6%.

(Values after ChEMBL document CHEMBL4513216, “Probing the Open Global Health Chemical Diversity Library for Multistage-Active Starting Points for Next-Generation Antimalarials” (ACS Infect Dis, 2020).)
